Screen size: about 190,000 compounds; about 1,300 (0.68%) were called active. Cut-off read from the data, not from the text of the source: active = inhibition above about 50%; inactive = the rest. The entries come from a sample that favours actives as a whole.
Target: Mannose-6-phosphate isomerase (Homo sapiens) (UniProt P34949)
Assay: MPI inhibition at elevated mannose 6-phosphate – biochemical, fluorescence intensity, high mannose 6-phosphate, primary screen (AID 1220)
Settings: recombinant PMI enzyme, coupled fluorescence intensity; at 20 µM; hits give high values

Chain of Mannose-6-phosphate isomerase (Homo sapiens) (P34949 whole entry, looked up): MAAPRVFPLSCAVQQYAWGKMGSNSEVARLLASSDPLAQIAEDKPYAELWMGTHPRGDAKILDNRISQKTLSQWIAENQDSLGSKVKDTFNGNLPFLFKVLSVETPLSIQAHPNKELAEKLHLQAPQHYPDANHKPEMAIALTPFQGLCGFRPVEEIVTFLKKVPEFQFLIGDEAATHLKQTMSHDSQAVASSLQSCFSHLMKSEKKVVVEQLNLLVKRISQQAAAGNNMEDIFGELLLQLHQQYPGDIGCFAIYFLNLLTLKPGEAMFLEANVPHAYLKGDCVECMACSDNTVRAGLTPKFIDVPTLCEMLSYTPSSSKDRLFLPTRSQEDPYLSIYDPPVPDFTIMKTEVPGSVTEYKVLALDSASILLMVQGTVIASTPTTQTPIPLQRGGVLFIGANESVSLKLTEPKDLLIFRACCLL

inhibition, active:
N#C/C(=C/c1ccc(-c2ccccc2[N+](=O)[O-])o1)C(N)=O 51.9%
CCN(CC)c1ccc(NC2=C(Cl)C(=O)c3ccccc3C2=O)cc1 56.9%
COc1ccc(C(C)=O)c2c(O)cccc12 56.5%
CCOC(=O)c1c(-c2ccco2)csc1N 57.9%
CCCCN1C(=O)/C(=C/C=C2\SCCN2C)SC1=S 53.5%
O=C1c2ccccc2C(=O)c2cc(S(=O)(=O)Nc3ccccc3)ccc21 60.3%
CCN1CC=C2C(C#N)=C(N)C(C#N)(C#N)C(CCc3ccccc3)C2C1 (centres undefined) 52.5%
CC1CCN(C(=O)Nc2ccc3nsnc3c2)CC1 62%
Cc1cc(Cl)ccc1NC(=O)Cn1cncn1 62.6%
O=S(=O)(Nc1c(S(=O)(=O)c2ccccc2)c2nc3ccccc3nc2n1C1CCCCC1)c1ccccc1 59.7%

inhibition, inactive:
CN(CC(=O)N1CCCCC1)S(=O)(=O)c1cccc2cccnc12 13.4%
COc1ccccc1CC(=O)Nc1ccc(O)cc1C(=O)O 2.5%
COc1ccccc1NC(=O)C/C(N)=N/O -9.6%
Cc1nc2ccc(NC(=S)NC3CC3)cc2nc1C 46.4%
CCOC(=O)C1CCCN(C(=O)Nc2cccc(Cl)c2)C1 (centres undefined) 2.6%
CN(C1=C(NC(=O)c2ccc(Cl)cc2)C(=O)c2ccccc2C1=O)c1ccccc1 25.2%
CC(=O)Nc1cc(Cl)ccc1OS(=O)(=O)c1ccc(C)cc1 6.5%
Cc1oc(/N=C/c2ccc(Cl)cc2Cl)c(C#N)c1C -5.8%
O=C(N/N=C/c1coc2ccccc2c1=O)c1cn(-c2ccccc2)nc1-c1ccc(F)cc1 -12.2%
O=C1CC(c2ccccc2)CC(O)=C1C=NCc1ccccc1Cl (centres undefined) 4.3%
C(=N\Nc1nc(N2CCOCC2)nc(N2CCOCC2)n1)/c1ccncc1 -1%
CCN1C(=O)/C(=C\N2CCCCCC2)SC1=S 7%
CC(=O)c1ccc(-c2cccs2)s1 0.2%
NCCN=C1NS(=O)(=O)c2ccccc21 7.4%
O=C(NCc1cccs1)N[C@@H](Cc1ccccc1)C(=O)O -2.3%
O=C1CSc2ccc(C(=O)NCCC3=CCCCC3)cc2N1 -5.5%
O=C(Nc1ccc(F)cc1F)Nc1ccc(F)cc1F -3.6%
Cc1ccc(NC(=S)N2CCN(S(=O)(=O)c3c(F)cccc3F)CC2)cc1C 11.5%
COc1ccc(-n2nc3c(N)n[nH]c3cc2=O)cc1 -97.5%
COc1ccc(N)c2c1C(=O)c1ccccc1C2=O 23.8%
CCC(=O)Nc1cc(C(C)C)c(O)cc1C -2.4%
Cc1ncc(S(=O)(=O)c2ccccc2)c(-c2ccccc2)n1 -4.6%
Cc1ccc(NC(=S)Nc2cccc3cnccc23)cc1C -34.8%
O=C(NCc1ccco1)C1CCN(c2nc3ccccc3n2Cc2ccccc2F)CC1 25.8%
O=C(O)CCn1c2c(c3ccccc31)CCCC2 8.9%
CCOC(=O)c1cnn(-c2ccccc2)c1NC(=O)CCl -1.3%
Cc1cccc(C)c1-n1cccc1/C=C1\SC(=S)N(c2cccc(C(=O)O)c2)C1=O 3%
CC(=O)NC(=S)Nc1sc2c(c1C(N)=O)CCC(C)C2 (centres undefined) -3%
CS(=O)(=O)c1ccccc1-c1nc(-c2cccc(Cl)c2)no1 9.9%
CCc1ccc(NC(=S)N2CCCC(C(F)(F)F)C2)cc1 (centres undefined) 13.4%
COc1ccc(OC)c(NC(=O)Nc2ccccc2C)c1 1.9%
COc1cc(OC)c(C2CC(=O)N3CN(c4ccccc4)CSC3=C2C#N)cc1OC (centres undefined) 31.4%
Cc1oc2c(c1C(=O)O)C(=O)c1ccccc1C2=O -9.6%
CCOC(=O)N1CCN(C(=O)c2ccc(CN(c3ccccc3)S(C)(=O)=O)cc2)CC1 -4.3%
O=C(CSCc1ccccc1)N1CCN(Cc2ccc3c(c2)OCO3)CC1 9.8%
O=C(O)CCNC(=O)/C(=C/C=C/c1ccccc1)NC(=O)c1ccccc1 -0.9%
CCCn1c(=O)c2ccccc2n2c(SCC(=O)Nc3cc(C)on3)nnc12 0%
Cc1ccc2[nH]c3c(c2c1)CCNC3=O -5.2%
COCCN=c1scc(-c2cc(OC)c(OC)c(OC)c2)n1/N=C/c1c(C)[nH]c2ccccc12 13.7%
